Data on 42 sequences can be found in paper PMC9838217, “Structure of SALL4 zinc finger domain reveals link between AT-rich DNA binding and Okihiro syndrome”.

Changes are numbered by the printed parent chain.

What all share (test): HT-SELEX; high values mean tight binding
What all share (details): protein: recombinant; vector His6-GST; dsDNA, one strand shown

In one assay the target is T1, SALL4 ZFC4 WT (HT-SELEX) (Mus musculus, UniProt Q8BX22 870-940).
T1 sequence: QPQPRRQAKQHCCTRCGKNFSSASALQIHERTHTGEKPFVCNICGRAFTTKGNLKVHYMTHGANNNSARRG
In a few lines:
(§1)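 Library DNA (1.5 µg in cycle one, 200 ng in later cycles) was incubated with 1 µg of purified recombinant mouse SALL4 zinc finger cluster 4, residues 870–940, in 100 µl buffer (10 mM Tris–HCl pH 7.5, 50 mM NaCl, poly(dI-dC), DTT) at room temperature for 10 min. Up to 6 rounds of Ni2+ bead capture, washing, PCR amplification and reselection were run in triplicate. Reads from MiSeq sequencing were scanned for 6-mers. For each canonical k-mer, binding signal is its read fraction as fold change versus the original random library.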

Assay [1] concerns the target T2, SALL4 ZFC4 R900W (HT-SELEX) (Mus musculus, UniProt Q8BX22 870-940, R900W).
T2 sequence: T1 sequence with R31W
In outline:
as §1

Assay [2] deals with T3, SALL4 ZFC4 G921D (HT-SELEX) (Mus musculus, UniProt Q8BX22 870-940, G921D).
T3 sequence: T1 sequence with G52D
In a few lines:
as §1

Take CTATGA: the values for the binding signal (in the assay with SALL4 ZFC4 WT (HT-SELEX); in assay [1]; in assay [2]) were 1.49 ± 0.114 fold-change vs cycle 0, 1.43 ± 0.0544 fold-change vs cycle 0 and 1.42 ± 0.104 fold-change vs cycle 0, respectively.

On to CATCGA, for which the figures for the binding signal (in the assay with SALL4 ZFC4 WT (HT-SELEX); in assay [1]; in assay [2]) were 0.706 ± 0.0155 fold-change vs cycle 0, 0.749 ± 0.0387 fold-change vs cycle 0 and 0.854 ± 0.0254 fold-change vs cycle 0, respectively.

Consider ACGAGG, for which the binding signal amounted to 0.436 ± 0.0164 fold-change vs cycle 0 with SALL4 ZFC4 WT (HT-SELEX), 0.534 ± 0.018 fold-change vs cycle 0 in assay [1] and 0.618 ± 0.0579 fold-change vs cycle 0 in assay [2].

For CTAGAC, the binding signal stood at 0.775 ± 0.0462 fold-change vs cycle 0 in the assay with SALL4 ZFC4 WT (HT-SELEX), 0.888 ± 0.0389 fold-change vs cycle 0 in assay [1] and 0.932 ± 0.00894 fold-change vs cycle 0 in assay [2].

In the case of CTAGGA, the binding signal in the assay with SALL4 ZFC4 WT (HT-SELEX) stood at 0.873 ± 0.029 fold-change vs cycle 0; in assay [1], 0.993 ± 0.0392 fold-change vs cycle 0; in assay [2], 0.975 ± 0.0202 fold-change vs cycle 0.

As for TGGCAA, the binding signal with SALL4 ZFC4 WT (HT-SELEX) was 0.479 ± 0.0154 fold-change vs cycle 0; in assay [1] it was 0.535 ± 0.0186 fold-change vs cycle 0; in assay [2], 0.673 ± 0.0414 fold-change vs cycle 0.

For the sequence AAATCT, the binding signal with SALL4 ZFC4 WT (HT-SELEX) was 1.82 ± 0.0976 fold-change vs cycle 0; in assay [1], 1.85 ± 0.0812 fold-change vs cycle 0; in assay [2], 1.72 ± 0.124 fold-change vs cycle 0.

On to AGCAAT, for which the binding signal with SALL4 ZFC4 WT (HT-SELEX) was found to be 1.19 ± 0.0605 fold-change vs cycle 0; in assay [1] it was 1.21 ± 0.0474 fold-change vs cycle 0; in assay [2] it was 1.25 ± 0.111 fold-change vs cycle 0.

Turning to ACGTCT, the binding signal in the assay with SALL4 ZFC4 WT (HT-SELEX) came to 0.744 ± 0.0352 fold-change vs cycle 0; in assay [1], 0.85 ± 0.0392 fold-change vs cycle 0; in assay [2] it was 0.941 ± 0.0281 fold-change vs cycle 0.

Turning to ATGTGA, the figures for the binding signal (with SALL4 ZFC4 WT (HT-SELEX); in assay [1]; in assay [2]) were 1.31 ± 0.0395 fold-change vs cycle 0, 1.44 ± 0.0647 fold-change vs cycle 0 and 1.39 ± 0.0509 fold-change vs cycle 0, respectively.

ATCTCC: the binding signal with SALL4 ZFC4 WT (HT-SELEX) was 0.945 ± 0.0285 fold-change vs cycle 0; in assay [1], 1.04 ± 0.0372 fold-change vs cycle 0; in assay [2], 1.06 ± 0.0438 fold-change vs cycle 0.

As to AAGTAA, the binding signal was 2.17 ± 0.0689 fold-change vs cycle 0 in the assay with SALL4 ZFC4 WT (HT-SELEX), 2.26 ± 0.152 fold-change vs cycle 0 in assay [1] and 1.91 ± 0.204 fold-change vs cycle 0 in assay [2].

Take AAACAA: the binding signal is 1.75 ± 0.117 fold-change vs cycle 0 in the assay with SALL4 ZFC4 WT (HT-SELEX), 1.82 ± 0.0942 fold-change vs cycle 0 in assay [1] and 1.66 ± 0.151 fold-change vs cycle 0 in assay [2].

For the sequence TCCCCA, the binding signal in the assay with SALL4 ZFC4 WT (HT-SELEX) is 0.461 ± 0.0365 fold-change vs cycle 0; in assay [1], 0.533 ± 0.0451 fold-change vs cycle 0; in assay [2] it was 0.593 ± 0.0323 fold-change vs cycle 0.

For the sequence ATCCTC, the binding signal in the assay with SALL4 ZFC4 WT (HT-SELEX) was found to be 0.944 ± 0.0401 fold-change vs cycle 0; in assay [1], 1.06 ± 0.0699 fold-change vs cycle 0; in assay [2], 1.09 ± 0.0423 fold-change vs cycle 0.

Regarding CGTAAG, the binding signal was 0.774 ± 0.0532 fold-change vs cycle 0 in the assay with SALL4 ZFC4 WT (HT-SELEX), 0.862 ± 0.0372 fold-change vs cycle 0 in assay [1] and 0.905 ± 0.0422 fold-change vs cycle 0 in assay [2].

On to GGGAAC, for which the binding signal in the assay with SALL4 ZFC4 WT (HT-SELEX) was determined as 0.517 ± 0.0146 fold-change vs cycle 0; in assay [1], 0.591 ± 0.0347 fold-change vs cycle 0; in assay [2], 0.653 ± 0.041 fold-change vs cycle 0.

On to CAGATG, for which the binding signal in the assay with SALL4 ZFC4 WT (HT-SELEX) came out at 0.794 ± 0.0267 fold-change vs cycle 0; in assay [1], 0.922 ± 0.0206 fold-change vs cycle 0; in assay [2], 0.959 ± 0.0159 fold-change vs cycle 0.

CACTTA: the figures for the binding signal (with SALL4 ZFC4 WT (HT-SELEX); in assay [1]; in assay [2]) were 1.34 ± 0.0677 fold-change vs cycle 0, 1.46 ± 0.0563 fold-change vs cycle 0 and 1.38 ± 0.0979 fold-change vs cycle 0, respectively.

On to GAAAGA, for which the results for the binding signal (with SALL4 ZFC4 WT (HT-SELEX); in assay [1]; in assay [2]) were 1.32 ± 0.0648 fold-change vs cycle 0, 1.52 ± 0.0726 fold-change vs cycle 0 and 1.36 ± 0.0863 fold-change vs cycle 0, respectively.

With CAGGAG, the figures for the binding signal (in the assay with SALL4 ZFC4 WT (HT-SELEX); in assay [1]; in assay [2]) were 0.48 ± 0.0178 fold-change vs cycle 0, 0.596 ± 0.041 fold-change vs cycle 0 and 0.676 ± 0.0293 fold-change vs cycle 0, respectively.

On to GGATCC, for which the binding signal in the assay with SALL4 ZFC4 WT (HT-SELEX) came to 0.489 ± 0.0186 fold-change vs cycle 0; in assay [1] it was 0.559 ± 0.0217 fold-change vs cycle 0; in assay [2], 0.643 ± 0.0527 fold-change vs cycle 0.

In the case of ACCCGT, the figures for the binding signal (in the assay with SALL4 ZFC4 WT (HT-SELEX); in assay [1]; in assay [2]) were 0.418 ± 0.0141 fold-change vs cycle 0, 0.5 ± 0.0199 fold-change vs cycle 0 and 0.577 ± 0.0315 fold-change vs cycle 0, respectively.

In the case of CCATGC, the values for the binding signal (with SALL4 ZFC4 WT (HT-SELEX); in assay [1]; in assay [2]) were 0.345 ± 0.0259 fold-change vs cycle 0, 0.399 ± 0.0174 fold-change vs cycle 0 and 0.514 ± 0.0663 fold-change vs cycle 0, respectively.

In the case of CTGAGC, the binding signal with SALL4 ZFC4 WT (HT-SELEX) came to 0.348 ± 0.00959 fold-change vs cycle 0; in assay [1], 0.42 ± 0.0161 fold-change vs cycle 0; in assay [2], 0.535 ± 0.0354 fold-change vs cycle 0.

For GTTGAA, the binding signal with SALL4 ZFC4 WT (HT-SELEX) worked out at 1.18 ± 0.0583 fold-change vs cycle 0; in assay [1] it was 1.34 ± 0.0591 fold-change vs cycle 0; in assay [2], 1.3 ± 0.109 fold-change vs cycle 0.

As for ACTGTC, the binding signal in the assay with SALL4 ZFC4 WT (HT-SELEX) turned out to be 0.75 ± 0.0397 fold-change vs cycle 0; in assay [1] it was 0.857 ± 0.0177 fold-change vs cycle 0; in assay [2], 0.901 ± 0.0149 fold-change vs cycle 0.

As for GGTGAC, the binding signal with SALL4 ZFC4 WT (HT-SELEX) is 0.454 ± 0.0238 fold-change vs cycle 0; in assay [1], 0.526 ± 0.0318 fold-change vs cycle 0; in assay [2] it was 0.642 ± 0.0609 fold-change vs cycle 0.

Take ACCGAT: the binding signal came out at 0.687 ± 0.0287 fold-change vs cycle 0 in the assay with SALL4 ZFC4 WT (HT-SELEX), 0.745 ± 0.0142 fold-change vs cycle 0 in assay [1] and 0.862 ± 0.0275 fold-change vs cycle 0 in assay [2].

As to CAGACA, the binding signal with SALL4 ZFC4 WT (HT-SELEX) came out at 0.66 ± 0.0364 fold-change vs cycle 0; in assay [1] it was 0.798 ± 0.012 fold-change vs cycle 0; in assay [2] it was 0.862 ± 0.0574 fold-change vs cycle 0.

As to GCAACC, the binding signal with SALL4 ZFC4 WT (HT-SELEX) was determined as 0.327 ± 0.0217 fold-change vs cycle 0; in assay [1] it was 0.365 ± 0.0107 fold-change vs cycle 0; in assay [2] it was 0.503 ± 0.0559 fold-change vs cycle 0.

As to CCGTTC, the binding signal came out at 0.364 ± 0.0226 fold-change vs cycle 0 with SALL4 ZFC4 WT (HT-SELEX), 0.435 ± 0.0276 fold-change vs cycle 0 in assay [1] and 0.511 ± 0.0586 fold-change vs cycle 0 in assay [2].

Consider TCCACA, for which the binding signal in the assay with SALL4 ZFC4 WT (HT-SELEX) worked out at 0.698 ± 0.0439 fold-change vs cycle 0; in assay [1], 0.806 ± 0.0256 fold-change vs cycle 0; in assay [2], 0.842 ± 0.0543 fold-change vs cycle 0.

Consider CCTAGC, for which the binding signal was 0.4 ± 0.0405 fold-change vs cycle 0 with SALL4 ZFC4 WT (HT-SELEX), 0.434 ± 0.0293 fold-change vs cycle 0 in assay [1] and 0.55 ± 0.055 fold-change vs cycle 0 in assay [2].

In the case of ATGAAT, the results for the binding signal (with SALL4 ZFC4 WT (HT-SELEX); in assay [1]; in assay [2]) were 3.02 ± 0.199 fold-change vs cycle 0, 2.16 ± 0.113 fold-change vs cycle 0 and 1.92 ± 0.161 fold-change vs cycle 0, respectively.

On to CAATCC, for which the results for the binding signal (with SALL4 ZFC4 WT (HT-SELEX); in assay [1]; in assay [2]) were 0.816 ± 0.0436 fold-change vs cycle 0, 0.939 ± 0.0312 fold-change vs cycle 0 and 0.973 ± 0.0236 fold-change vs cycle 0, respectively.

Turning to CGGAAA, the figures for the binding signal (in the assay with SALL4 ZFC4 WT (HT-SELEX); in assay [1]; in assay [2]) were 0.548 ± 0.0301 fold-change vs cycle 0, 0.591 ± 0.00691 fold-change vs cycle 0 and 0.694 ± 0.0765 fold-change vs cycle 0, respectively.

Take ATAATG: the binding signal came out at 2.28 ± 0.148 fold-change vs cycle 0 with SALL4 ZFC4 WT (HT-SELEX), 2.02 ± 0.123 fold-change vs cycle 0 in assay [1] and 1.81 ± 0.182 fold-change vs cycle 0 in assay [2].

As to GCTATA, the binding signal in the assay with SALL4 ZFC4 WT (HT-SELEX) stood at 1.13 ± 0.0575 fold-change vs cycle 0; in assay [1] it was 1.11 ± 0.0825 fold-change vs cycle 0; in assay [2], 1.15 ± 0.0714 fold-change vs cycle 0.

Turning to CAAGCA, the binding signal with SALL4 ZFC4 WT (HT-SELEX) stood at 0.6412 ± 0.00497 fold-change vs cycle 0; in assay [1] it was 0.724 ± 0.0186 fold-change vs cycle 0; in assay [2], 0.814 ± 0.0122 fold-change vs cycle 0.

For GACGTA, the values for the binding signal (with SALL4 ZFC4 WT (HT-SELEX); in assay [1]; in assay [2]) were 0.666 ± 0.0264 fold-change vs cycle 0, 0.752 ± 0.0315 fold-change vs cycle 0 and 0.823 ± 0.0398 fold-change vs cycle 0, respectively.

With CGGATC, the binding signal with SALL4 ZFC4 WT (HT-SELEX) is 0.362 ± 0.0382 fold-change vs cycle 0; in assay [1], 0.438 ± 0.0155 fold-change vs cycle 0; in assay [2], 0.571 ± 0.02 fold-change vs cycle 0.
